# Measured values taken from ChEMBL document CHEMBL4888484, “Replenishing the malaria drug discovery pipeline: Screening and hit evaluation of the MMV Hit Generation Library 1 (HGL1) against asexual blood stage Plasmodium falciparum ,using a nano luciferase reporter read-out” (2022).
# Out of some 4,800 compounds screened, about 410 (8.5%) showed an effect of 50% or more. The full list was thinned out, with strong results kept by preference.
# Test system: Plasmodium falciparum
# Assay: Confirmatory screen in NF54 pLDH assay, in single point, at 2uM, 72h
# Assay type: functional, Erythrocyte
# Conditions: timepoint 72 hour
row,Structure (SMILES),% Inhibition [%]
1,Cc1cc(OCc2ccc(C(=O)Nc3ncn(Cc4c(F)cccc4Cl)n3)o2)ccc1Cl,0
2,Cc1cc(C(=O)N[C@@H](C)C(=O)N2CCCCC2)c2nc3n(c2n1)CCCCC3,8
3,Cc1cc(N2CC(OCc3ccccc3)C2)nc(Nc2cccc(O)c2)n1,96
4,Cc1c(NC(=O)C(F)(F)[C@@]2(F)OC(F)(F)C(F)(F)C2(F)F)c(=O)n(-c2ccccc2)n1C,-16
5,Cc1noc(C)c1NS(=O)(=O)c1ccc2c(c1)OCCCO2,0
6,O=C(CCn1nc2ccccn2c1=O)N1CC(CC(F)F)C1,6
7,CCN1CCN(C2CCN(c3ncc(F)c(OC)n3)CC2)CC1,50
8,O=C(c1cc2ccccc2[nH]1)N1CCc2sc(Cl)cc2C1,5
9,CC(=O)N1CCN(c2nc3c(s2)C[C@@H](C(=O)NCc2ccccc2F)CC3)CC1,-22
10,Cc1ccc(N2C[C@@H](c3nnc(NC(=O)Cc4ccc(Cl)cc4)o3)CC2=O)cc1,-18
11,CCn1nc(-n2cnnc2)c(NS(=O)(=O)c2cccc(Cl)c2)c1C,3
12,O=S(=O)(NCc1ccc(C(F)(F)F)nc1N1CCC(C(F)(F)F)CC1)C(F)(F)F,8
13,Cc1cccc(-n2c(=O)[nH]c3nc(NCCN(C)C)ncc3c2=O)c1C,8
14,O=C1C[C@@H](c2cccc(Br)c2)c2c(O)nc(N3CCOCC3)nc2N1,-7
15,Cc1ccc(/C=C(\C(=O)NC[C@H]2CCCO2)n2ccccc2=O)cc1,12
16,CCN1CCN(c2nc(O)c3c(n2)NC(=O)C[C@H]3c2cccc(F)c2)CC1,-7
17,CC[C@](C)(NCC#Cc1ccc(C(F)(F)F)cc1)C(N)=O,5
18,CC(=O)c1ccc(NC(=O)Cn2c(-c3ccccc3)nc(C)cc2=O)cc1,10
19,CC(CC1OCC(C[N+]2(Cc3ccccc3)CCCCC2)O1)CC(C)(C)C (configuration not stated),56
20,C[C@H]1CCCN(c2nc(-c3ccccn3)nc3ccccc23)C1,98
21,O=C([C@H]1CCCN(C(=O)N2CCc3sccc3C2)C1)N1CCc2[nH]ncc2C1,-7
22,O=C(Cc1ccc(N(Cc2cccc(F)c2)C(=O)C2CCCC2)cc1)NCCN1CCCCC1,43
23,COc1ccccc1OCC(=O)Nc1ccccc1-n1cnnc1C,12
24,Cn1nccc1/C=C1\CC2C3CCc4cc(O)ccc4C3CCC2(C)C1O (configuration not stated),47
25,CCCN1CCN(CCCNC(=O)c2ccc(Cl)c(-n3c(C)nc4cccnc43)c2)CC1,13
26,CC1(C)CCCc2sc(NC(=O)N[C@H]3CCOC4(CCC4)C3)nc21,1

row,Structure (SMILES),% Inhibition [%]
1,Nc1nc(Cc2ccccc2)c(Br)c(=O)[nH]1,5
2,CCc1sc(N(C(=O)CCc2ccccc2)c2ccc(C)cc2C)nc1-c1ccc(OC)cc1,9
3,N#CC1(O)C(C2COC3(CCCCC3)O2)OC2OC3(CCCCC3)OC21 (configuration not stated),10
4,CC(C)c1nnc(CNc2ccc(C#N)cc2)o1,8
5,N#Cc1cccc(CNCC2(N3CCOCC3)CCCCC2)c1,-4
6,COc1ccc(-c2nnc(COc3ccc(-c4ccccc4)cc3)s2)cc1,-10
7,Cc1c(NC(=O)c2n[nH]cc2Br)c(=O)n(-c2ccccc2)n1C,7
8,Cc1ccc(-c2ccnn2C)cc1NC(=O)[C@H]1CCCOC1,13
9,Cc1ccc2c(c1)N(C(=O)c1c[nH]c(C)cc1=O)CCC2,-3
10,COc1ccc(CC2C(O)C(Cc3ccc(OC)cc3)C3CCC2N3C)cc1 (configuration not stated),6
11,CCOC(=O)c1c(CN2CCCC2)n(C)c2cc(-c3cccnc3)c(O)c(Cn3ccnc3)c12,68
12,CC1(C)CCC(Nc2ccc(C(N)=O)nn2)CC1,92
13,CCOC(=O)c1cn(CC)c2cc(NC3CCCCC3)c(F)cc2c1=O,69
14,O=C(Nc1[nH]c(=O)ncc1F)c1cc(F)c(F)cc1Br,86
15,COc1ccc(-n2nc(C)c(Cc3ccc(Cl)cc3)c2O)cc1,12
16,O=C(NC(Cn1ccccc1=O)c1ccccc1)C1CCOC1 (configuration not stated),7
17,CCOc1ccc(-c2cc3c(=O)n(CCC(=O)N4CCCC4)ccn3n2)cc1,7
18,Cc1ncccc1C(=O)NCCc1csc(-c2ccccc2)n1,-19
19,N#Cc1c(-c2ccccc2)cc(-c2ccccc2)nc1S(=O)(=O)Cc1ccccc1,43
20,Cc1ccc(CN2CCS(=O)(=O)CC2)o1,-13
21,COc1ccc(CNC(=O)c2sc(Nc3ccc(C)cc3C)nc2C)c(OC)c1,-2
22,NC(=O)N1CCC[C@H]1C(=O)NC1CC(=O)N(C2CC2c2ccccc2)C1 (some centres not stated),8
23,COc1ccccc1CNC(=O)c1cnn2c3c(cnc12)CCCC3,-2
24,Cc1cc(C)cc(NC(=O)Cc2nnc3ccc(C(=O)Nc4ccccc4)cn23)c1,8
25,Nc1cc(F)c(Br)cc1Cl,7
26,O=S(=O)(c1ccc(Br)o1)N1CCCC[C@H]1c1ncc[nH]1,-20

row,Structure (SMILES),% Inhibition [%]
1,C[C@H](OC1CCCCCC1)C(=O)Nc1nc(C(N)=O)cs1,-11
2,CCn1nccc1C(=O)NC1CCN(c2nnc3ccc(Cl)cn23)CC1,10
3,Cc1ccc(OCCNc2cc([C@H]3C[C@H](N)C3)nc(C3CC3)n2)cc1C,25
4,CNC(=O)CNC(=O)c1cccc(Cl)c1,12
5,CN(C)CCCNc1nc(N2CCCC2)c2c(c1C#N)CCN(C)C2,14
6,Cc1ccc(-c2ccc(CN(CC(=O)NCC(=O)O)C(C)C)s2)cc1,13
7,COc1cccc(S(=O)(=O)N2CCCN(Cc3ccncc3)[C@H](c3ccccc3)CC(=O)NCC2)c1,86
8,COc1ccc(CN2CCC(C(=O)NCCCN3CCOCC3)CC2)c(OC)c1,9
9,Cc1noc(C2CCN(CC(=O)Nc3ccccc3C(=O)NCC(C)C)CC2)n1,1
10,CN(CCCNC(=O)C(=O)Nc1ccn(C)n1)c1cccc(F)c1,10
11,O=C(N[C@@H]1CC=C(c2ccc(F)cc2)CC1)c1nc2n(n1)CCCN2,10
12,COc1cc(C(=O)NC2CCCCC2)cc2occc12,0
13,NCc1cccc(C(=O)N2CCc3cc4ccc3[C@@H]2c2cccc(c2)OCCCNC(=O)c2cc(ccc2O)O4)c1,98
14,O[C@@H](Cc1ccc2ccccc2n1)c1ccccc1,-3
15,O=C(CN1C(=O)COc2cc(Br)ccc21)Nc1cccc2ccccc12,9
16,Cc1ccc(-c2nn3c([C@H]4CCCN(C)C4)nnc3s2)cc1C,-8
17,Cc1ccnc(CNC(=O)N[C@H]2CCc3ccc(F)cc32)c1,-12
18,CCOc1ccc(CN2CC[C@H](Nc3ncccn3)[C@@H](O)C2)cc1Cl,-18
19,O=C(N[C@@H](CN1CCCC1)c1ccccc1)N1CCC(c2ccn[nH]2)CC1,43
20,CS(=O)(=O)n1c(CCCc2ccccc2)nc2ccccc21,15
21,COc1ccc(-c2c[n+](-c3ccc(Cl)cc3)c3n2CCCCC3)cc1,57
22,Cc1onc(C(=O)NCc2cnn(C)c2C)c1COc1cccc(C(F)(F)F)c1,-4
23,Cc1ccc(-c2nc3ncccn3c2Nc2ccc3c(c2)OCCO3)o1,-4
24,CN(C)c1ccc(-c2nc(C(F)(F)F)cc(C(F)(F)C(F)(F)F)n2)cc1,5
25,O=C(NCC1CCOCC1)c1ccc2n[nH]c(=O)n2c1,6
26,O=C1C[C@@H](C(=O)N2CCC3(CCCCC3)C2)CCN1,10

row,Structure (SMILES),% Inhibition [%]
1,COc1cc(-c2nc3ncnn3c(N)c2C#N)cc(OC)c1OC,-17
2,CCOc1ccc2ccccc2c1C(=O)Nc1cc(C)nn1-c1nc2c(c(=O)[nH]1)CCC2,91
3,C(=C\c1cc(/C=C/c2ccccc2)n2nnnc2n1)/c1ccccc1,5
4,O=C1[C@@H]2C[C@@H](CN2C(=O)c2cncnc2)Oc2ccccc2N1Cc1cccnc1,6
5,Cc1nn(C)c(N)c1C(=O)N(C1CCC1)C1CCC1,-16
6,Cc1cc2nc(C)c(=O)n(Cc3ccc(C(=O)N4CCC(Cc5ccccc5)CC4)cc3)c2cc1C,12
7,Cc1cc(NC(=O)c2ccccn2)n(-c2nc3ccccc3o2)n1,93
8,O=C1NC2(CCCC2)Nc2ccccc21,2
9,O=C1CCCc2nc3[nH]n(-c4ccccc4)c(=O)c3cc21,13
10,COC(=O)c1ccccc1NC(=O)NCCn1nnc2cc(S(=O)(=O)N(C)C)ccc21,32
11,CN1CCC(Nc2ncnc3c2cnn3C)C1c1ccc(Cl)cc1 (configuration not stated),12
12,CC1CCCCC1NC(=O)CN1CCN(Cc2cccc(Cl)c2)C1=O (configuration not stated),-4
13,CCCCCC1CCC(c2ccc(-c3ccc(CC)cn3)cc2F)CC1 (configuration not stated),7
14,CC(C)c1nc(O)cc(CN2CCCCC2)n1,4
15,O=S(=O)(c1ccc2ccccc2c1F)N1CC(CO)C1,-13
16,CCn1ccc([C@H](C)NC(=O)c2cc(-c3ccc(OC)cc3)nc3c2c(C)nn3C)n1,12
17,O=C(Nc1ccc(NC2CCOCC2)cc1)c1cc(F)c(O)c(F)c1,-10
18,Cc1cc(N(CCO)C2CC2)nc(C2CC2)n1,-18
19,Cc1nn(C(C)(C)C)c2nc(C3CC3)cc(C(=O)N(C)c3ccccc3)c12,87
20,COc1ccc(CC(=O)Nc2cc(C)n(-c3cccc(Cl)c3)n2)cc1,93
21,O=C(c1csc(C(=O)N2CCCC2)n1)N1CCN(Cc2ccccc2)CC1,-4
22,Cc1ccc(S(=O)(=O)N2CC(C)N(C(=O)N3CCOCC3)C2C)cc1 (configuration not stated),14
23,C[C@H](NS(C)(=O)=O)C(=O)NC(C)(C)Cc1ccccc1Cl,2
24,O=C(c1nnn(-c2ccccc2Cl)c1-c1cccnc1)N1CCC(Cc2ccccc2)CC1,-8
